# From PubChem BioAssay (NCATS)
# Records with an inconclusive call do not appear. Values without a mark were called inactive. Calls of active or inactive are those of the source. Calls follow the shape of the dose curve; as a rule, active = well fitted cell-killing curve with a large enough effect; inconclusive = small, poorly fitted or top-dose-only effect, or effect the other way; inactive = no such curve, though single readings can be large or run the other way.
# Columns and labels:
# [1] = Quantitative High-Throughput drug screen in 47 multiple myeloma cell lines against the NCATS MIPE library collection: U266_ATCC cell viability assay (AID 1919864); conditions: U266 myeloma viability, CellTiter-Glo ATP luminescence, 48 h; series mostly up to 45.8 µM; also: nearly all actives have a fitted effect of over 35% in size;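 as to viability (% of DMSO control): 0% = media-only wells without cells and 100% = DMSO-only wells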
# Outline: (§1)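 Plated at 500 cells per well, myeloma lines received MIPE 4.0 compounds by pin tool. Following 48 h culture at 37 °C, CellTiter-Glo luminescence gave viability relative to DMSO and media-only controls.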
# [2] = Quantitative High-Throughput drug screen in 47 multiple myeloma cell lines against the NCATS MIPE library collection: XG1_PLB cell viability assay (AID 1919866); conditions: CellTiter-Glo ATP, 48 h; series mostly up to 45.8 µM; also: nearly all actives have a fitted effect of over 35% in size
# Outline: as §1
# [3] = Quantitative High-Throughput drug screen in 47 multiple myeloma cell lines against the NCATS MIPE library collection: PE2_PLB cell viability assay (AID 1919869); conditions: PE2_PLB myeloma cells viability, ATP luminescence, 48 h; series mostly up to 45.8 µM; also: nearly all actives have a fitted effect of over 35% in size
# Outline: as §1
# [4] = Quantitative High-Throughput drug screen in 47 multiple myeloma cell lines against the NCATS MIPE library collection: PCM6_Riken cell viability assay (AID 1919870); conditions: CellTiter-Glo ATP, 48 h; series mostly up to 45.8 µM; also: nearly all actives have a fitted effect of over 30% in size
# Outline: as §1
# [5] = Quantitative High-Throughput drug screen in 47 multiple myeloma cell lines against the NCATS MIPE library collection: SKMM1_PLB cell viability assay (AID 1919863); conditions: SKMM1 myeloma viability, CellTiter-Glo ATP, 48 h; viability: stronger effect = lower value; also: nearly all actives have a fitted effect of over 35% in size
# Outline: as §1
# [6] = Quantitative High-Throughput drug screen in 47 multiple myeloma cell lines against the NCATS MIPE library collection: XG6_PLB cell viability assay (AID 1919865); conditions: XG6 myeloma viability, CellTiter-Glo ATP luminescence, 48 h; series mostly up to 45.8 µM; also: nearly all actives have a fitted effect of over 40% in size
# Outline: as §1
# [7] = Quantitative High-Throughput drug screen in 47 multiple myeloma cell lines against the NCATS MIPE library collection: OPM1_PLB cell viability assay (AID 1918989); conditions: CellTiter-Glo, 48 h; series mostly up to 45.8 µM; also: nearly all actives have a fitted effect of over 40% in size
# Outline: as §1
# [8] = Quantitative High-Throughput drug screen in 47 multiple myeloma cell lines against the NCATS MIPE library collection: VP6_DJ cell viability assay (AID 1919867); conditions: ATP luminescence, 48 h; series mostly up to 45.8 µM; also: nearly all actives have a fitted effect of over 40% in size
# Outline: as §1
# [9] = Quantitative High-Throughput drug screen in 47 multiple myeloma cell lines against the NCATS MIPE library collection: UTMC2_PLB cell viability assay (AID 1919868); conditions: CellTiter-Glo ATP luminescence, 48 h; viability (% of DMSO control): at 45.8 µM (top of the series); also: nearly all actives have a fitted effect of over 55% in size;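 as to viability (% of DMSO control): 100% = DMSO-only wells and 0% = media-only wells without cells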
# Outline: as §1
# Potency is read from the fitted curve at half-maximal effect.
smiles,measurement,setting,value
O=c1[nH]cnc2[nH]ncc12,Potency,[1],inactive
same,Potency,[2],inactive
same,Potency,[3],18.7 µM (active)
same,Potency,[4],inactive
Nc1ccc(S(=O)(=O)Nc2ccnn2-c2ccccc2)cc1,viability,[5],145%
same,Potency,[6],inactive
same,Potency,[3],inactive
same,Potency,[4],inactive
Cc1c(CCOc2ccc(C(=O)O)cc2)c2cc(Cl)ccc2n1C(c1ccccc1)c1ccccc1,viability,[5],110%
same,Potency,[1],11.8 µM (active)
same,Potency,[6],inactive
same,Potency,[2],inactive
same,Potency,[3],inactive
same,Potency,[4],inactive
CC1(C)CNc2cc(NC(=O)c3cccnc3NCc3ccncc3)ccc21,Potency,[7],inactive
same,Potency,[6],0.372 µM (active)
same,Potency,[8],1.66 µM (active)
same,Potency,[4],1.32 µM (active)
CCc1cc(Nc2nccc(-c3c(-c4ccc(OC)c(C(=O)Nc5c(F)cccc5F)c4)nc4ccccn34)n2)c(OC)cc1N1CCC(N2CCN(S(C)(=O)=O)CC2)CC1,Potency,[7],14.8 µM (active)
same,Potency,[2],1.18 µM (active)
same,Potency,[8],2.64 µM (active)
same,Potency,[3],5.26 µM (active)
O=c1n(CCCN2CCN(c3cccc(Cl)c3)CC2)nc2ccccn12,Potency,[7],inactive
same,Potency,[2],inactive
same,Potency,[3],inactive
same,Potency,[4],inactive
CCN(CC)CCCC(C)Nc1nc(C)cc(Nc2ccc3nc(C)cc(N)c3c2)n1 (stereo unspecified),viability,[5],123%
same,Potency,[8],3.72 µM (active)
same,Potency,[3],10.5 µM (active)
COCC(=O)NCC=Cc1ccc2ncnc(Nc3ccc(Oc4ccc(C)nc4)c(C)c3)c2c1,Potency,[7],18.7 µM (active)
same,Potency,[6],16.6 µM (active)
same,Potency,[2],20.9 µM (active)
same,Potency,[8],18.7 µM (active)
same,Potency,[3],16.6 µM (active)
same,Potency,[4],20.9 µM (active)
CC(C)NCC(O)COc1ccc(COCCOC(C)C)cc1 (stereo unspecified),Potency,[1],inactive
same,Potency,[6],inactive
same,Potency,[2],inactive
same,Potency,[9],inactive
same,Potency,[4],inactive
Cc1cccc(-c2[nH]c(C(C)(C)C)nc2-c2ccc3nccnc3c2)n1,Potency,[6],3.32 µM (active)
same,Potency,[3],2.09 µM (active)
same,Potency,[4],7.43 µM (active)
Cc1ccccc1C(C(=O)NC1CCCC1)N(C(=O)Cn1cnc2ccccc21)c1cccc(F)c1 (stereo unspecified),Potency,[5],10.5 µM (active)
same,Potency,[1],23.5 µM (active)
same,Potency,[6],inactive
same,Potency,[2],18.7 µM (active)
same,Potency,[4],inactive
Cc1n[nH]c(C)c1Cc1sc2c(c1C(=O)N1C[C@H](O)CO1)c(=O)n(C)c(=O)n2CC(C)C,Potency,[6],inactive
same,Potency,[3],0.235 µM (active)
same,Potency,[4],inactive
OC[C@H](Cc1ccccc1)Nc1nc(Oc2ccc3c(c2)CCC3)nc2c1ncn2Cc1ccc(-c2ccccc2)cc1,Potency,[7],11.8 µM (active)
same,Potency,[4],inactive
O=C(C=Cc1ccc(/C=C/C(=O)Nc2ccc(C3=NCCN3)cc2)cc1)Nc1ccc(C2=NCCN2)cc1,viability,[5],118%
same,Potency,[6],inactive
same,Potency,[2],inactive
same,Potency,[8],inactive
same,Potency,[3],inactive
same,Potency,[4],inactive
COCCNCCCn1c(C(=O)CF)c(-c2ccc(C)cc2)c2c(N)ncnc21,Potency,[1],inactive
same,Potency,[3],14.8 µM (active)
same,Potency,[4],10.5 µM (active)
CC1(C)Cc2c(-c3ccccc3)c(-c3ccc(Cl)cc3)c(CC(=O)O)n2C1,Potency,[5],20.9 µM (active)
same,Potency,[1],18.7 µM (active)
same,Potency,[6],18.7 µM (active)
same,Potency,[2],14.8 µM (active)
same,Potency,[3],20.9 µM (active)
COc1nc(-c2ccc3c(c2)OCO3)n(-c2ccc(NC(=O)CSc3ccccc3)cc2)n1,viability,[5],123%
same,Potency,[1],5.26 µM (active)
same,Potency,[6],inactive
same,Potency,[2],inactive
same,Potency,[3],inactive
same,Potency,[4],inactive
NC(N)=NC(=O)c1nc(Cl)c(N)nc1N,Potency,[1],inactive
same,Potency,[6],7.43 µM (active)
same,Potency,[2],8.33 µM (active)
O=S(=O)(N=Cc1c(O)ccc2ccccc12)c1cccs1,Potency,[7],7.43 µM (active)
same,Potency,[6],0.0935 µM (active)
same,Potency,[2],20.9 µM (active)
same,Potency,[9],18.7 µM (active)
Cc1cnc(Nc2ccc(OCCN3CCCC3)cc2)nc1Nc1cccc(S(=O)(=O)NC(C)(C)C)c1,Potency,[6],inactive
same,Potency,[2],0.469 µM (active)
CCCC(CCC)C(=O)O,viability,[5],126%
same,Potency,[6],26.4 µM (active)
same,Potency,[2],20.9 µM (active)
same,Potency,[8],18.7 µM (active)
same,Potency,[3],inactive
Cc1oncc1C(=O)Nc1ccc(C(F)(F)F)cc1,viability,[5],115%
same,Potency,[6],4.69 µM (active)
same,Potency,[2],16.6 µM (active)
same,Potency,[9],inactive
same,Potency,[3],inactive
same,Potency,[4],inactive
C[C@@H]1CN(Cc2ccc(F)cc2)[C@@H](C)CN1C(=O)c1cc2c(C(=O)C(=O)N(C)C)cn(C)c2cc1Cl,Potency,[7],29.6 µM (active)
same,Potency,[2],18.7 µM (active)
same,Potency,[8],14.8 µM (active)
same,Potency,[3],16.6 µM (active)
same,Potency,[4],18.7 µM (active)
NC(=O)c1cnccn1,viability,[5],112%
same,Potency,[2],inactive
same,Potency,[3],inactive
CCOc1cc(C(=O)Nc2ccc(Cl)c(-c3nc4ccccc4[nH]3)c2)cc(OCC)c1OCC,Potency,[3],8.33 µM (active)
CCN(CC)CCCC(C)Nc1ccnc2cc(Cl)ccc12 (stereo unspecified),viability,[5],95.1%
same,Potency,[6],10.5 µM (active)
same,Potency,[2],10.5 µM (active)
same,Potency,[3],inactive
same,Potency,[4],10.5 µM (active)
CN(C(=O)c1ccc(F)cc1C(F)(F)F)C1CCN(c2nnc(-c3ccnn3C)c3ccccc23)CC1,Potency,[7],inactive
same,Potency,[2],13.2 µM (active)
same,Potency,[3],18.7 µM (active)
Cc1ccnc(NS(=O)(=O)c2ccc(NC(=O)Nc3ccc(S(=O)(=O)Nc4nccc(C)n4)cc3)cc2)n1,Potency,[7],18.7 µM (active)
same,Potency,[6],4.18 µM (active)
same,Potency,[4],4.69 µM (active)
Cn1c(=O)c(F)c(Nc2ccc(I)cc2F)c2c(=O)n(C[C@@H](O)CO)cnc21,Potency,[1],9.35 µM (active)
same,Potency,[2],inactive
same,Potency,[3],9.35 µM (active)
